From PubChem BioAssay (Tox21)
Values joined by “and” are separate entries in the source; they are usually repeats but may differ in a detail not shown here. Identical values can stand only once. Records with an inconclusive call do not appear. A call without a number means that no potency is given here. Active and inactive are the calls of the source. Unless noted, the call rests on the fitted dose curve; in most records, active means well fitted curve in the direction sought with a large enough effect in the repeat runs; inconclusive means weak or mixed curves; inactive means no such curve, though single readings can be large; an effect the other way counts as inactive or inconclusive.

Assays:
[1] = qHTS assay for small molecules that induce genotoxicity in human embryonic kidney cells expressing luciferase-tagged ATAD5 (AID 651632); further: nearly all actives have a fitted effect of over 15% in size; further: potency means the concentration at half of the fitted maximal effect
Outline: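 Test compounds were delivered by pin tool onto HEK293T reporter cells (2,000/well) expressing ATAD5 fused to luciferase. After 16 hr at 37C, 5% CO2, Amplite was added for 30 min at room temperature and luminescence was measured.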

[2] = qHTS assay for small molecule agonists of the p53 signaling pathway - cell viability (AID 651633; calls by dose curve; further: nearly all actives have a fitted effect of over 30% in size; further: potency means the concentration at half of the fitted maximal effect)
Outline: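 p53RE-bla cells were treated with compound for 16 hours at 37 C. Cytotoxicity was then measured as CellTiter-Glo luminescence after 30 min at room temperature.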

[3] = qHTS assay for small molecules that induce genotoxicity in human embryonic kidney cells expressing luciferase-tagged ATAD5 - cell viability (AID 651634; calls by dose curve; further: nearly all actives have a fitted effect of over 25% in size; further: potency means the concentration at half of the fitted maximal effect)
Outline: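 Quantitative high-throughput format. HEK293T cells expressing ATAD5 fused to luciferase were plated at 2,000 cells/well and treated 15.5 hr with compound versus DMSO. Viability was determined by fluorescent live-cell protease substrate, 30 min at 37C.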

[4] = qHTS assay for small molecule disruptors of the mitochondrial membrane potential - cell viability (AID 720634; calls by dose curve; further: nearly all actives have a fitted effect of over 20% in size; further: potency means the concentration at half of the fitted maximal effect)
Outline: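 Same-well counter-screen: following the MMP dye addition, CellTiter-Glo was added to 1 hr compound-treated HepG2 cells and luminescence read after 30 min at room temperature.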

[5] = qHTS assay for small molecule disruptors of the mitochondrial membrane potential (AID 720635); further: potency means the concentration at half of the fitted maximal effect
Outline: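 HepG2 cells exposed to compound 1 hr at 37C, then Mito-MPS dye 30 min. Ratio read of aggregate (540/590 nm) versus monomer (490/535 nm) fluorescence.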

[6] = qHTS assay to test for compound auto fluorescence at 590 nm (red) in HepG2 cells (AID 720674)
Outline: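 HepG2 cells, 2,000 per well in MEM with 10% FBS, attached overnight at 37 C, then got 23 nL compound or DMSO. After 1 hr at 37 C, 5% CO2, red fluorescence was read at 540/590 nm against Rose Bengal sodium as reference.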

[7] = qHTS assay to test for compound auto fluorescence at 535 nm (green) in HepG2 cells (AID 720675)
[8] = qHTS assay to test for compound auto fluorescence at 460 nm (blue) in HEK293 cells (AID 720678)
Outline: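 Intrinsic compound fluorescence is recorded in live HEK293 cultures after overnight incubation at 37C, 5% CO2, using excitation 405 nm and emission 460 nm. Values are referenced to triamterene.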

[9] = qHTS assay to test for compound auto fluorescence at 590 nm (red) in HEK293 cells (AID 720679)
Outline: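 Red autofluorescence, HEK293 cells: 2,000 cells/well; attach 4-5 hr 37C; add 23 nL cpd or DMSO; incubate o/n 37C 5% CO2; read Ex540/Em590; Rose Bengal sodium reference.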

[10] = qHTS assay to test for compound auto fluorescence at 535 nm (green) in HEK293 cells (AID 720680)
[11] = qHTS assay to test for compound auto fluorescence at 460 nm (blue) in HEK293 cell free culture (AID 720681)
Outline: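 Compounds were added to cell-free DMEM with 10% FBS and fluorescence read directly. The blue channel used 405 nm excitation and 460 nm emission, with triamterene as the reference fluorophore.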

[12] = qHTS assay to test for compound auto fluorescence at 535 nm (green) in HEK293 cell free culture (AID 720682)
Outline: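 Intrinsic compound fluorescence is measured in culture medium containing 10% FBS, with excitation at 485 nm and detection at 535 nm, referenced to fluorescein.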

[13] = qHTS assay to test for compound auto fluorescence at 590 nm (red) in HEK293 cell free culture (AID 720683)
Outline: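 Cell-free wells of DMEM with 10% FBS received compound, and intrinsic fluorescence was read at excitation/emission 540/590 nm. Values expressed as equivalence to Rose Bengal sodium.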

[14] = qHTS assay to test for compound auto fluorescence at 590 nm (red) in HepG2 cell free culture (AID 720684)
Outline: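 Rose Bengal sodium served as the reference for red signal. Test compounds were dispensed into serum-containing MEM (10% FBS) without cells, and plates were read at 540/590 nm.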

[15] = qHTS assay to test for compound auto fluorescence at 460 nm (blue) in HepG2 cell free culture (AID 720685)
Outline: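 Cell-free plates of MEM plus 10% FBS received 23 nL compound or DMSO vehicle; blue-channel (405/460 nm) intensity scored against triamterene as reference fluorophore.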

[16] = qHTS assay to test for compound auto fluorescence at 535 nm (green) in HepG2 cell free culture (AID 720686)
[17] = qHTS assay to test for compound auto fluorescence at 460 nm (blue) in HepG2 cells (AID 720687)
Outline: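 HepG2 cells in MEM with 10% FBS, attached overnight at 37 C, were exposed to compound or DMSO for 1 hr at 37 C, 5% CO2. Blue fluorescence was read at 405/460 nm, with triamterene as reference fluorophore.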

[18] = qHTS assay for small molecule agonists of the p53 signaling pathway (AID 651631; calls by dose curve; further: nearly all actives have a fitted effect of over 15% in size; further: potency means the concentration at half of the fitted maximal effect)
Outline: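 Fluorescence intensity from cleaved LiveBLAzer B/G substrate (2 h, room temperature) served as the signal. Beforehand, HCT-116 reporter cells bearing p53 response elements were treated 16 h at 37 °C with DMSO-dissolved compounds.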

[19] = molecular target: Glucocorticoid receptor (Homo sapiens) (UniProt P04150); experiment: qHTS assay to identify small molecule agonists of the glucocorticoid receptor (GR) signaling pathway (AID 720691; active means well fitted activation curve with a large enough effect in the signal ratio in the repeat runs, not every such curve was filed as active; the % refers to the signal ratio)
Sequence of Glucocorticoid receptor (Homo sapiens) (P04150 whole entry, looked up): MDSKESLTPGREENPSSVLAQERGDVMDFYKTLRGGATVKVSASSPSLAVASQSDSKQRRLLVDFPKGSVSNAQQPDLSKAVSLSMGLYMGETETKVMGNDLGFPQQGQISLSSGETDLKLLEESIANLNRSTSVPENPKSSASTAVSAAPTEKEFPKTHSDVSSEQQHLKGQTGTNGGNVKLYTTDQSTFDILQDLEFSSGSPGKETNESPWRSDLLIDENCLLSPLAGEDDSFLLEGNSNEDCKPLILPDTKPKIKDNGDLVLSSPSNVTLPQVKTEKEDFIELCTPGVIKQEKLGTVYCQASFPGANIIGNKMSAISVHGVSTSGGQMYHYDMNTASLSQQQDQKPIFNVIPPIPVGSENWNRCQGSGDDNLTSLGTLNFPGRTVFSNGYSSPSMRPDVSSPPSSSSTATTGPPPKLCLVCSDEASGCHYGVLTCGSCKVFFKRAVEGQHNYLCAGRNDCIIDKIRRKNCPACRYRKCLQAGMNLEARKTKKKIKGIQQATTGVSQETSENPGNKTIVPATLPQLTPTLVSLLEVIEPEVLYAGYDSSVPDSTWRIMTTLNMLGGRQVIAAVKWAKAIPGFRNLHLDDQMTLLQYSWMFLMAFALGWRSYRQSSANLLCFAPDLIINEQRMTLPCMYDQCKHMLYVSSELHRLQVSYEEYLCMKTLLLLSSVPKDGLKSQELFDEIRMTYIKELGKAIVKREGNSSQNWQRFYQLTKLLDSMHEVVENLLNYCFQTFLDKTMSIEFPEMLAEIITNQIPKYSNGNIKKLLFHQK
Outline: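 A HeLa cervical cancer line expressing GR and a glucocorticoid response element-driven beta-lactamase gene is treated with compounds for 18 h; LiveBLAzer B/G FRET substrate is then applied and fluorescence read.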

[20] = molecular target: Glucocorticoid receptor (Homo sapiens) (UniProt P04150); experiment: qHTS assay to identify small molecule antagonists of the glucocorticoid receptor (GR) signaling pathway (AID 720692; active means well fitted inhibition curve with a large enough effect in the signal ratio in the repeat runs, not every such curve was filed as active; the % refers to the signal ratio)
Outline: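 GRE-bla HeLa line, dex-stimulated (5 nM final). Compound exposure 18 h, 37 C. Beta-lactamase FRET read after 2 h RT substrate.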

| Compound | Potency [1] | Potency [2] | Potency [3] | Potency [4] | Potency [5] | outcome [6] | outcome [7] | Potency [8] | outcome [9] | outcome [10] | Potency [11] | outcome [12] | outcome [13] | outcome [14] | Potency [15] | outcome [16] | Potency [17] | Potency [18] | outcome [19] | Potency [20] |
| --- | --- | --- | --- | --- | --- | --- | --- | --- | --- | --- | --- | --- | --- | --- | --- | --- | --- | --- | --- | --- |
| CNC(=O)CSP(=S)(OC)OC | inactive | inactive | inactive | inactive | inactive | inactive | inactive | inactive | inactive | inactive | inactive | inactive | inactive | inactive | inactive | inactive | – | – | – | – |
| NN=C(N)N | inactive | inactive | inactive | inactive | inactive | inactive | inactive | inactive | inactive | inactive | inactive | inactive | inactive | inactive | inactive | inactive | inactive | – | – | – |
| COC(=O)Nc1nc2ccccc2[nH]1 | inactive | inactive | inactive | inactive | – | inactive | inactive | inactive | inactive | inactive | inactive | inactive | inactive | inactive | inactive | inactive | inactive | 7.7 µM (active) and 13.7 µM (active) | inactive | inactive |
| C[N+](C)(C)C | inactive | inactive | inactive | – | – | inactive | inactive | inactive | inactive | inactive | inactive | inactive | inactive | inactive | inactive | inactive | – | inactive | – | – |
| ClC(Cl)(Cl)Br | inactive | inactive | inactive | inactive | inactive | inactive | inactive | inactive | inactive | inactive | inactive | inactive | inactive | inactive | inactive | inactive | – | inactive | inactive | inactive |
| CC1(C)Cc2cccc(O)c2O1 | inactive | inactive | inactive | inactive | inactive | inactive | inactive | inactive | inactive | inactive | inactive | inactive | inactive | inactive | inactive | inactive | – | – | – | – |
| S=c1[nH]c2ccccc2[nH]1 | – | inactive | inactive | inactive | inactive | inactive | inactive | inactive | inactive | inactive | inactive | inactive | inactive | inactive | – | inactive | inactive | inactive | inactive | inactive |
| Cc1ccc([N+](=O)[O-])cc1 | inactive | inactive | inactive | inactive | inactive | inactive | inactive | inactive | inactive | inactive | inactive | – | inactive | inactive | – | inactive | – | inactive | inactive | inactive |
| CNC(=S)S | inactive | inactive | inactive | inactive | inactive | inactive | inactive | inactive | inactive | inactive | inactive | inactive | inactive | inactive | inactive | inactive | inactive | inactive | inactive | inactive |
| CCC[CH2][Sn]([Cl])([CH2]CCC)[CH2]CCC | inactive | 687 nM (active) and 1.22 µM (active) | 612 nM (active) and 3.06 µM (active) | 1.73 µM (active) and 4.86 µM (active) | 61.3 nM (active) and 122 nM (active) | inactive | inactive | inactive | inactive | inactive | inactive | inactive | inactive | inactive | inactive | inactive | inactive | – | – | – |
| Brc1ccc(Br)cc1 | inactive | inactive | inactive | inactive | inactive | inactive | inactive | inactive | inactive | inactive | inactive | – | inactive | inactive | inactive | inactive | – | inactive | inactive | inactive |
| O=[N+]([O-])c1ccc(Cl)c([N+](=O)[O-])c1 | 24.7 µM (active) | 22 µM (active) and 54.5 µM (active) | 55.3 µM (active) and 68.6 µM (active) | 22 µM (active) and 21.7 µM (active) | 8.77 µM (active) and 8.63 µM (active) | inactive | inactive | inactive | inactive | inactive | inactive | – | inactive | inactive | inactive | inactive | inactive | 55.3 µM (active) and 12.2 µM (active) | – | – |
| CCCCOCCOC(C)=O | inactive | inactive | inactive | inactive | 53 µM (active) | inactive | inactive | inactive | inactive | inactive | inactive | inactive | inactive | inactive | inactive | inactive | inactive | inactive | inactive | inactive |
| Oc1ccc(Cl)cc1Cl | inactive | inactive | inactive | inactive | 30.4 µM (active) and 27.3 µM (active) | inactive | inactive | inactive | inactive | inactive | inactive | – | inactive | inactive | inactive | inactive | inactive | inactive | inactive | inactive |
